Compounds with a hit are over-represented: about 5.3% of the library has one in this group of screens.
KDM4E inh: inhibitors of human JMJD2E histone demethylase | B2RXH2 | JMJD2E catalytic domain, FDH-coupled NADH fluorescence (FDH is formaldehyde dehydrogenase) | Potency, µM (series often up to 57.1 µM), inactives show top-dose activity change, negative = inhibition, usual class: inhibitors | 1.6% of 230,000 active | AID 2147; active means well fitted inhibition curve with a large enough effect, not every such curve was filed as active; inconclusive means small, poorly fitted or top-dose-only effect, or another doubt; inactive means no such curve, though single readings can be large or run the other way;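 further: potency means the concentration at half of the fitted maximal effect; 0% = wells with enzyme and -100% = buffer wells without enzyme; nearly all actives have a fitted effect of over 50% in size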
Target sequence (B2RXH2 1-337 limits assumed): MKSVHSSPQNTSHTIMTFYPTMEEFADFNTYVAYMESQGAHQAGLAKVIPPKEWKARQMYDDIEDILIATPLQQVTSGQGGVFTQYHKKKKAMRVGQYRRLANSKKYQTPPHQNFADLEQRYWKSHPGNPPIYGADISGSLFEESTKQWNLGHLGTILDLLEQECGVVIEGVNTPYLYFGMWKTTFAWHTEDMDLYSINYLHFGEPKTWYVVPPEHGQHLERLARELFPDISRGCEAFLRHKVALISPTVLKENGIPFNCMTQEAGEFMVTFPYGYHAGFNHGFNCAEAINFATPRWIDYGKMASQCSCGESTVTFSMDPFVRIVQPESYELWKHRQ
Tau fibril ThT: inhibitors of human tau fibril formation, thioflavin T binding; 2.1% of 270,000 active; AID 1460; P10636; Potency, µM (series often up to 57.4 µM), for inactives: at the top dose activity, negative = inhibition, most hits filed as inhibitors; recombinant tau K18 P301L, heparin-induced fibrillization, ThT fluorescence; further: potency means the concentration at half of the fitted maximal effect; nearly all actives have a fitted effect of over 55% in size
Target sequence (P10636 561-689 P618L limits assumed): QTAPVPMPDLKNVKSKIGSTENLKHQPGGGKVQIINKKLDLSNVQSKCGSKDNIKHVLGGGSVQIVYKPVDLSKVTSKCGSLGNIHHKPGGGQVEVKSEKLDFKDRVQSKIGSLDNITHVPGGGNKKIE
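Heparin-induced (20 uM) aggregation of recombinant human K18 P301L tau, 15 uM unlabeled with 0.24 uM labeled, pH 7 acetate buffer, 6 hr at 37 C with compound. Fibrils quantified by 30 uM ThT fluorescence after 1 hr ambient incubation.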
Coupling enz: coupling enzyme interference in Giardia aldolase counter-screen; activity change, negative = inhibition, % at 58.2 µM, hits read low; coupling enzyme system counterscreen, AmpLite Red fluorescence; 0.67% of 290,000 active; in the data active means activity change below about -30%
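First, compound is pin-transferred into glyceraldehyde-3-phosphate coupling-enzyme reagent at 57.5 uM final and held 10 min at RT. Next, substrate, coupling system and AmpLite Red are added. After 20 min RT, fluorescence (525/598 nm) is read.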
Tau fluor counter: counter-screen for tau fibril formation inhibitors | tau K18 P301L (four-repeat tau fragment) Alexa594 fluorescence, heparin fibrillization | AID 1463 | 0.93% of 280,000 active | Potency, µM (top dose mostly 57.7 µM), for the others: top-dose activity change, negative = decrease; further: potency means the concentration at half of the fitted maximal effect; nearly all actives have a fitted effect of over 55% in size
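Human K18 P301L tau (15 uM unlabeled plus 0.24 uM Alexa 594-labeled, final) in 100 mM sodium acetate pH 7 was mixed with compound and 20 uM heparin and incubated 6 hr at 37 C.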
Sfp inh: inhibitors of Bacillus subtilis Sfp phosphopantetheinyl transferase | Biochemical Sfp PPTase activity, qHTS | 3.5% of 310,000 active | Potency, µM, for inactives: largest response in the series, negative = inhibition, actives largely listed as inhibitors | AID 1490;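 further: the enzyme is Sfp with the accession as filed and its product quenches rhodamine fluorescence; potency means the concentration at half of the fitted maximal effect; 0% = enzyme reaction without inhibitor and -100% = no enzyme wells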
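Fluorescence-quenching assay: 15 nM Sfp-PPTase preincubated 15 min at room temperature with compound, then 5 uM rhodamine-CoA and 12.5 uM BHQ-2-labelled YbbR peptide added. Fluorescence (ex 525/em 598 nm) read at start and after 30 min; difference gives rate.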
Tau fibril FP: inhibitors of human tau fibril formation; 0.39% of 280,000 active; K18 P301L tau heparin fibrillization, Alexa594 FP, 6 h; P10636; Potency, µM (doses to about 57.7 µM), inactives show top-dose activity, negative = inhibition, usual class: inhibitors; further: potency means the concentration at half of the fitted maximal effect; nearly all actives have a fitted effect of over 55% in size
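Quantitative HTS format: compounds meet 15 uM recombinant K18 P301L tau and Alexa 594-tau tracer in 100 mM sodium acetate pH 7; 20 uM heparin triggers fibrillization at 37 C over 6 hr; FP gives the signal.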
Starred values were filed as active, the others as inactive; ? = inconclusive; / = no result given; [ ] = dose if it differs, or a comment. Unless noted, the call rests on the fitted dose curve; in most records, active means well fitted curve in the direction sought with a large enough effect; inconclusive means small, poorly fitted or top-dose-only effect, or another doubt; inactive means no such curve, though single readings can be large; an effect the other way counts as inactive or inconclusive. Unless noted, on the % scale 0 is the no-effect control and ±100 the full control effect.

SMILES	KDM4E inh	Tau fibril ThT	Coupling enz	Tau fluor counter	Sfp inh	Tau fibril FP
NS(=O)(=O)c1ccc(NC(=S)NC2CCCCC2)cc1	-4.6%	3.1%	-11.1	-2.5%	7.94µM*	-10.2%
COC(=O)C1=C(C)N(C)C(=O)NC1c1cc2c(cc1Br)OCO2 (centres undefined)	/	/	1.9	/	22.8%	/
Cc1ccc(N2C(=O)C3C4C=CC(CNC(=S)N5CCN(c6cccc(C)c6)C(C)C5)(O4)C3C2=O)cc1 (centres undefined)	6.3%	-16.7%	3.1	7.8%	20µM*	8.6%
CN(C(=O)/C=C/c1ccco1)c1ccccc1C(=O)O	?	?	0.6	-7.9%	50.1µM*	-15.4%
O=C(COc1ccc(/C=N/NS(=O)(=O)c2ccccc2)cc1)Nc1cccc(Cl)c1	-15.3%	?	-2.3	15.8µM*[quencher]	18.7%	8.4%
CC1=C(C#N)C(=O)NC(=O)/C1=C\c1ccc(-c2cc(C)c(C)cc2[N+](=O)[O-])o1	25.1µM*	25.1µM*	1.3	?	50.1µM*	?
Cc1ccc(NC(=O)CN2C(=O)N/C(=C/c3cc(C)n(-c4cccc(C(=O)O)c4)c3C)C2=O)cc1	?	?	2.7	-5.5%	?	-3.1%
Cc1cc(Nc2ccc(Br)cc2)nc(-c2ccccc2O)n1	/	/	-0.8	/	-8.0%	/
Cc1cccc(C)c1OCc1nc2c3cnn(-c4cccc(F)c4)c3ncn2n1	/	?	/	0.6%	/	-7.3%
COc1ccc(Nc2nc(-c3ccc(OC)cc3)cs2)cc1	-8.0%	?	-2.4	?	-6.1%	5.5%
CC1=NN(c2nc(-c3ccc(C)cc3)cs2)C(=O)C1N=Nc1cccc(C)c1 (centres undefined)	6.3%	2µM*	1.9	-27.8%	-8.6%	?
O=C(CC(C(=O)O)c1ccc(F)cc1)c1ccc(Cl)cc1 (centres undefined)	/	/	4.0	/	7.8%	/
Fc1ccccc1/C=C1\CCCC2=C1NC(=S)NC2c1ccccc1F (centres undefined)	?	-18.0%	0.3	-6.7%	28.2µM*	-5.3%
CCOc1ccc(-c2nc(SCC(=O)NC3CCCC3)c(-c3ccccc3)[nH]2)cc1OC	/	?	/	12.6µM*[quencher]	/	?
C=CC[C@@H]1C=C[C@@H](O/N=C2/C[C@@H](O)[C@@H](O)[C@@H]3[C@@H]4C(=O)N(CC)C(=O)[C@H]4CC[C@@H]23)[C@@H](CO)O1	/	1.6%[11.5 µM]	0.2	-2.6%[11.6 µM]	18.8%	-0.5%[11.6 µM]
N#Cc1c2ccc(OCC(N)=O)cc2n2ccccc12	?	-7.5%	-37.3*	-23.7%	3.8%	-1.7%
O=c1[nH]c2cc3c(cc2cc1CN(CCc1ccccc1)Cc1nnnn1CC1CCCO1)OCO3 (centres undefined)	?	-12.9%	-17.8	-7.6%	56.2µM*	6.4%
CC(=O)N1C(=O)C2(C(C#N)=C(N)Oc3c2c(C)nn3-c2ccccc2)c2ccccc21 (centres undefined)	-12.8%	28.2µM*	-26.5	?	-13.9%	?
CCn1cnc2cc(NCc3ccc(N(C)C)cc3)ccc21	?	?	-1.5	11.2µM*[quencher]	-5.1%	5.6%
C=CCOC(=O)N[C@H](/C(C(=O)OC)=C(\C)NCc1ccccc1)c1ccc(Br)cc1	4.3%	-5.7%	-6.7	-3.9%	-9.6%	-4.6%
CCn1cc(C(=O)NCc2ccccc2Cl)c(=O)c2cc(S(=O)(=O)N3CCc4ccccc4C3)ccc21	/	5.0%	/	-19.9%	/	-12.9%
c1ccc(-c2nccc(-c3ccco3)n2)nc1	?	-9.2%	-0.6	2.6%	6.6%	-4.6%
COC(=O)C1=C(O)/C(=C\c2sccc2C)N=C1C	5.4%	?	0.5	-8.9%	5.5%	3.5%
COc1ccccc1N1CCN(c2csc3ccc(Cl)cc3c2=O)CC1	/	?	/	-8.2%	/	6.3%
CCc1ccc(NC(=O)Cn2c(=O)n(CCC(=O)NCCc3ccc(OC)c(OC)c3)c(=O)c3ccccc32)cc1	/	-3.1%	/	-8.0%	/	?
SMILES	KDM4E inh	Tau fibril ThT	Coupling enz	Tau fluor counter	Sfp inh	Tau fibril FP
N#CC1(C#N)CC(C=O)=C(N)C1(C#N)CC(=O)c1ccc(F)cc1 (centres undefined)	?	14.1µM*	-2.7	?	-24.8%	?
Cc1cc(Nc2cccc(C(F)(F)F)c2)nc2ccc(NC(=O)c3ccc(N(C)C)cc3)cc12	/	3.55µM*	/	3.55µM*[quencher]	/	-8.6%
CC[n+]1c(/C=C2/C=C(C)CC(C)(C)C2)sc2ccc(OC)cc21	-16.8%	?	-25.9	-15.3%	14.1µM*	?
COc1ccc(-c2noc(COc3ccc4c(c3)OCO4)n2)cc1OC	-8.4%	?	-1.7	5.5%	8.0%	0.9%
CCCc1nc2ccccc2c(=O)n1/N=C/c1ccc(O)cc1O	31.6µM*	-9.3%	3.5	?	-1.5%	9.0%
CSCC[C@H](NC(=O)CNC(=O)CNC(=O)[C@H](CO)NC(=O)[C@H](CCCNC(=N)N)NC(=O)[C@H](CO)NC(=O)[C@H](CC(C)C)NC(=O)[C@H](CC(C)C)NC(=O)CNC(=O)[C@H](C)NC(=O)[C@H](CC(C)C)NC(=O)[C@H](CCCNC(=N)N)NC(=O)[C@H](Cc1cnc[nH]1)NC(=O)[C@@H](NC(=O)[C@@H](N)C(C)C)[C@@H](C)O)C(=O)N[C@H](C(=O)N[C@@H](CCCCN)C(=O)N[C@@H](CO)C(=O)N[C@@H](CC(N)=O)C(=O)N[C@@H](Cc1ccccc1)C(=O)N[C@H](C(=O)N1CCC[C@H]1C(=O)N[C@H](C(=O)N[C@@H](CC(N)=O)C(=O)N[C@H](C(=O)NCC(=O)N[C@@H](CO)C(=O)N[C@@H](CCCCN)C(=O)N[C@@H](C)C(=O)N[C@@H](Cc1ccccc1)C(N)=O)C(C)C)[C@@H](C)O)C(C)C)C(C)C	/	/	0.0	/	-3.9%	/
COc1cc2c(cc1OC)CN(c1ccc(F)cc1[N+](=O)[O-])CC2	/	/	-0.1	/	25.1µM*	/
CCOC(=O)C1=C(C)OC(N)=C(C#N)C1c1cc2c(cc1[N+](=O)[O-])OCO2 (centres undefined)	?	28.2µM*	-13.0	?	0.7%	?
Cc1ccc(NC(=O)Cn2c(=O)n(Cc3ccco3)c(=O)c3sc4ccccc4c32)cc1C	/	-4.4%	/	-26.1%	/	-7.4%
O=[N+]([O-])c1ccc(O)c(-c2nn[nH]n2)c1	0.398µM*	-27.9%	-14.8	-7.4%	-18.4%	4.5%
COC(=O)c1ccc(C2Nc3cccc4cccc(c34)N2)cc1	8.91µM*	14.1µM*	-10.2	14.1µM*[quencher]	?	?
C=C(C)CSc1cc(C)c(C#N)c2nc3ccccc3n12	-2.3%	5.4%	-14.2	3.3%	31.6µM*	1.8%
CC(=O)N1CCC2(CCCN(C(=O)Nc3cccc(C#N)c3)C2)CC1	/	/	-3.6	/	10.7%	/
COc1ccc(C)cc1Nc1n[n+](-c2ccccc2)c(-c2ccc(C(=O)O)cc2)s1	/	/	0.6	/	56.2µM*	/
COc1ccc(-c2c(C3C4C=CCCC4(C)C(=O)N3Cc3ccccc3)ccc3ccccc23)cc1 (centres undefined)	/	/	0.1	/	-29.4%	/
CCc1ccc(-n2c(=O)c3cccnc3n2CC(=O)Nc2cc(F)ccc2F)cc1	/	1.8%	/	-27.9%	/	?
C[C@H](CC[C@@H]1OC1(C)C)C1CC[C@H]2[C@@H]3CC=C4C[C@@H](O)CC[C@]4(C)[C@H]3CC[C@]12C (some centres undefined)	/	-4.0%	/	0.6%	9.7%	-0.4%
O=C1Nc2ccccc2/C1=N/N=C/c1cccc(O)c1	?	11.2µM*	1.3	?	-7.4%	2.3%

Source: PubChem (National Center for Advancing Translational Sciences (NCATS))
